Among all 5,500 compounds or so, about 2,000 (36%) were called active. Inconclusive results (about 18%) are left out. No stated cut-off is given here; in the data, active means normalized growth mostly below about 0.91 (no sharp cut-off); inconclusive means no clear call, values can overlap the other calls; inactive means mostly above about 0.92. This is one part of the list.
Test: chemical genetic growth profiling, strain panel (AID 1159580);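 further: tested at 20 µM; growth read once vehicle control cultures reached saturation at 30 °C; 1 = growth at the plate median or of vehicle wells; lower values mean less growth of the strain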
Conditions: growth OD

Measured: normalized growth

NC(C(=O)O)C(O)C(=O)O (stereo not drawn)
inactive: S. cerevisiae deletion strains, locus YJR066W, strain TOR1, hits give low values 0.994 | S. cerevisiae deletion strains, locus YJR075W, strain HOC1, hits give low values 1.01 | S. cerevisiae deletion strains, locus YKL009W, strain mrt4, hits give low values 1.02 | S. cerevisiae deletion strains, locus YKL068W, hits give low values 1.01 | S. cerevisiae deletion strains, locus YKL085W, strain MDH1 (second series), hits give low values 0.999 | S. cerevisiae deletion strains, locus YKL085W, strain MDH1, hits give low values 0.999 | S. cerevisiae deletion strains, locus YKL160W, strain elf1, hits give low values 0.974 | S. cerevisiae deletion strains, locus YKR001C, strain vps1, hits give low values 1.02 | S. cerevisiae deletion strains, locus YKR026C, strain gcn3, hits give low values 0.997 | S. cerevisiae deletion strains, locus YKR091W, strain srl3, hits give low values 0.984 | S. cerevisiae deletion strains, locus YLL001W, strain dnm1, hits give low values 0.987 | S. cerevisiae deletion strains, locus YLL026W, hits give low values 0.996 | S. cerevisiae deletion strains, locus YLL041C, strain sdh2, hits give low values 0.978 | S. cerevisiae deletion strains, locus YLR027C, strain aat2, hits give low values 0.998 | S. cerevisiae deletion strains, locus YLR039C, strain RIC1, hits give low values 1.02 | S. cerevisiae deletion strains, locus YLR058C, strain SHM2, hits give low values 1.01 | S. cerevisiae deletion strains, locus YLR102C, strain apc9, hits give low values 1.04 | S. cerevisiae deletion strains, locus YLR113W, strain HOG1, hits give low values 1.07 | S. cerevisiae deletion strains, locus YLR221C, strain rsa3, hits give low values 1.05 | S. cerevisiae deletion strains, locus YLR258W, strain gsy2, hits give low values 0.995 | S. cerevisiae deletion strains, locus YLR262C, strain YPT6 (second series), hits give low values 0.973 | S. cerevisiae deletion strains, locus YLR262C, strain YPT6, hits give low values 1.02 | S. cerevisiae deletion strains, locus YLR268W, strain sec22, hits give low values 1.07 | S. cerevisiae deletion strains, locus YLR320W, strain mms22, hits give low values 1.04 | S. cerevisiae deletion strains, locus YLR330W, strain CHS5, hits give low values 1.01 | S. cerevisiae deletion strains, locus YLR342W, strain FKS1 (second series), hits give low values 1 | S. cerevisiae deletion strains, locus YLR342W, strain FKS1, hits give low values 0.999 | S. cerevisiae deletion strains, locus YLR357W, strain rsc2, hits give low values 0.982 | S. cerevisiae deletion strains, locus YLR370C, strain arc18, hits give low values 0.988 | S. cerevisiae deletion strains, locus YLR371W, strain rom2, hits give low values 1.02 | S. cerevisiae deletion strains, locus YLR384C, strain iki3, hits give low values 0.981 | S. cerevisiae deletion strains, locus YLR418C, strain cdc73, hits give low values 1.03 | S. cerevisiae deletion strains, locus YML016C, strain PPZ1, hits give low values 1.01 | S. cerevisiae deletion strains, locus YML032C, strain rad52, hits give low values 1.02 | S. cerevisiae deletion strains, locus YML120C, strain ndi1, hits give low values 0.96 | S. cerevisiae deletion strains, locus YML124C, strain tub3, hits give low values 1.02 | S. cerevisiae deletion strains, locus YMR058W, strain fet3, hits give low values 0.99 | S. cerevisiae deletion strains, locus YMR078C, strain ctf18, hits give low values 1.04 | S. cerevisiae deletion strains, locus YMR125W, strain sto1, hits give low values 0.95 | S. cerevisiae deletion strains, locus YMR129W, hits give low values 1 | S. cerevisiae deletion strains, locus YMR205C, strain PFK2, hits give low values 0.966 | S. cerevisiae deletion strains, locus YMR223W, strain ubp8, hits give low values 1.03 | S. cerevisiae deletion strains, locus YMR231W, strain pep5, hits give low values 0.993 | S. cerevisiae deletion strains, locus YMR307W, strain GAS1, hits give low values 1.08 | S. cerevisiae deletion strains, locus YNL067W, strain RPL9B, hits give low values 1.01 | S. cerevisiae deletion strains, locus YNL071W, strain lat1, hits give low values 0.982 | S. cerevisiae deletion strains, locus YNL153C, strain GIM3, hits give low values 1.01 | S. cerevisiae deletion strains, locus YNL183C, strain NPR1, hits give low values 0.982 | S. cerevisiae deletion strains, locus YNL209W, strain ssb2, hits give low values 0.982 | S. cerevisiae deletion strains, locus YNL233W, strain BNI4, hits give low values 1.01 | S. cerevisiae deletion strains, locus YNL248C, strain rpa49, hits give low values 0.94 | S. cerevisiae deletion strains, locus YNL250W, strain rad50, hits give low values 1.05 | S. cerevisiae deletion strains, locus YNL271C, strain bni1, hits give low values 1.03 | S. cerevisiae deletion strains, locus YNL298W, strain CLA4, hits give low values 1.05 | S. cerevisiae deletion strains, locus YNL307C, strain MCK1, hits give low values 1.03 | S. cerevisiae deletion strains, locus YNL322C, strain KRE1 (second series), hits give low values 0.98 | S. cerevisiae deletion strains, locus YNR049C, strain mso1, hits give low values 0.981 | S. cerevisiae deletion strains, locus YNR052C, strain pop2, hits give low values 1.04 | S. cerevisiae deletion strains, locus YOL147C, strain pex11, hits give low values 1.02 | S. cerevisiae deletion strains, locus YOR001W, strain rrp6, hits give low values 1.01 | S. cerevisiae deletion strains, locus YOR061W, strain CKA2, hits give low values 1.01 | S. cerevisiae deletion strains, locus YOR069W, strain VPS5, hits give low values 1 | S. cerevisiae deletion strains, locus YOR070C, strain gyp1, hits give low values 1.03 | S. cerevisiae deletion strains, locus YOR080W, strain dia2, hits give low values 0.996 | S. cerevisiae deletion strains, locus YOR083W, strain WHI5, hits give low values 0.979 | S. cerevisiae deletion strains, locus YOR106W, strain vam3, hits give low values 0.956 | S. cerevisiae deletion strains, locus YOR136W, strain idh2, hits give low values 1.03 | S. cerevisiae deletion strains, locus YOR144C, strain elg1, hits give low values 1.02 | S. cerevisiae deletion strains, locus YOR184W, strain ser1, hits give low values 1.03 | S. cerevisiae deletion strains, locus YOR231W, strain MKK1, hits give low values 1.09 | S. cerevisiae deletion strains, locus YOR265W, strain rbl2, hits give low values 0.987 | S. cerevisiae deletion strains, locus YOR270C, strain vph1, hits give low values 1.01 | S. cerevisiae deletion strains, locus YOR290C, strain snf2, hits give low values 0.926 | S. cerevisiae deletion strains, locus YOR316C, strain cot1, hits give low values 1.02 | S. cerevisiae deletion strains, locus YPL051W, strain arl3, hits give low values 1 | S. cerevisiae deletion strains, locus YPL055C, strain LGE1, hits give low values 1.03 | S. cerevisiae deletion strains, locus YPL078C, strain atp4, hits give low values 0.949 | S. cerevisiae deletion strains, locus YPL106C, strain sse1, hits give low values 0.954 | S. cerevisiae deletion strains, locus YPL240C, strain hsp82, hits give low values 0.996 | S. cerevisiae deletion strains, locus YPL241C, strain CIN2, hits give low values 1 | S. cerevisiae deletion strains, locus YPL256C, strain CLN2, hits give low values 1.03 | S. cerevisiae deletion strains, locus YPR119W, strain clb2, hits give low values 1.02 | S. cerevisiae deletion strains, locus YPR141C, strain kar3, hits give low values 1.02 | S. cerevisiae deletion strains, locus YPR163C, strain tif3, hits give low values 1.03 | S. cerevisiae deletion strains, locus YPR167C, strain met16, hits give low values 1.02 | S. cerevisiae deletion strains, strain wtn01, hits give low values 1.03 | S. cerevisiae strains, strain wild type, hits give low values 1.01
active: S. cerevisiae deletion strains, locus YOL012C, strain htz1 1.88 [resistant]

Source: PubChem BioAssay AID1159580 (chemical genetic matrix, 2015)
